The full ranking holds about 33,000 sequences; the median of “E-score (-0.5 to 0.5)” is about -0.0014, and the highest 2% start at about 0.25. Only a selection was taken, and the highest values are over-represented in it overall.
Molecular target: T1, Cad1 (UniProt P24813)
T1 sequence: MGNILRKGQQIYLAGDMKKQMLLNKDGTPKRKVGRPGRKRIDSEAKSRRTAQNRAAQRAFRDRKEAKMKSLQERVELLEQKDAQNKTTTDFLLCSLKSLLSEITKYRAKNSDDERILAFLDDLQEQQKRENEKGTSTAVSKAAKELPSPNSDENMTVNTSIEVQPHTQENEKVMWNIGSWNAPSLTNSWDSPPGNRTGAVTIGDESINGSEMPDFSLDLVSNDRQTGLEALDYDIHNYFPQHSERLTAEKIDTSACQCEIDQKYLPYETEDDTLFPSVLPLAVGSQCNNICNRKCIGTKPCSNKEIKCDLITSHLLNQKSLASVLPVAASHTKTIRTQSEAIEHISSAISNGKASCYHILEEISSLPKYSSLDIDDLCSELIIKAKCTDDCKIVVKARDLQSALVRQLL
Assay: PBM E-score (8-mer binding enrichment) (E-score (-0.5 to 0.5)); higher = stronger / more preferred TF binding
Settings: protein concentration: 100 nM; construct: GST-full length
Method: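 Universal 'all 10-mer' protein binding microarrays (Agilent AMADID 015681) probed with GST-tagged S. cerevisiae TFs (full-length or DBD) made by in vitro transcription/translation (PURExpress), about 100-200 nM. Bound TF was detected with fluorescent anti-GST. Each ungapped 8-mer (which stands for itself and its reverse complement) is scored by the PBM enrichment score (E-score), a modified Wilcoxon-Mann-Whitney statistic from -0.5 to +0.5, computed with the Universal PBM Analysis Suite. Scale: above 0.35 generally sequence-specific binding.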

Sequence | PBM E-score
AAATAAAG | -0.0232
TGCGCGCA | 0.301
ATTACTCA | 0.325
GGGTCTAC | -0.0723
CCAGTAAA | -0.0575
GACCGTAA | -0.061
CCCCTGCA | -0.246
GGATCCGA | -0.00022
AAATACTA | 0.0416
AAGCGCTC | 0.0197
ATATCAGG | 0.00611
GACAAAGC | 0.06
CGCGTGAG | 0.269
TCGATCGA | 0.27
TTACTAAA | 0.374
CTTCGTTA | -0.0282
AATATCCT | -0.0122
ATAACAAT | 0.0624
TATTTTAA | 0.107
ACAAAGTA | 0.193
CACACTCG | 0.0692
ATGTGGCC | -0.0491
CGGAGTAA | 0.109
ATTATAAG | 0.186
CACGATGC | -0.0719

Sequence | PBM E-score
TAGAACTA | 0.0157
CGTTAGTA | 0.289
CTGACAAC | 0.0707
ATCAGAAG | -0.0366
CTAACGGA | 0.294
CTAATTAA | 0.147
AGTGTTAA | 0.255
AATTACTA | 0.32
CCCGCCTA | 0.0947
GTTGACAA | 0.166
GAGTAATA | 0.198
TATTTCAA | 0.309
AAGCCGGC | 0.149
AGCGTACG | 0.00701
GACTAACA | 0.218
ATTATGTA | 0.311
ATGTAATG | 0.281
GCTTTGAA | 0.108
CAGAGACG | 0.0945
CTTAAAGA | -0.0851
ACTGACAT | -0.0482
AGCAGATC | 0.256
TATATAAA | 0.23
AAAATATA | 0.208
AACGGGAC | -0.148

Sequence | PBM E-score
ACCCGCAC | 0.0284
ATATAGAA | 0.00309
GGTAGTCA | -0.206
ACTTTGGC | -0.0521
GGACCACA | 0.137
TAATCTCA | 0.0993
ATTGTCCC | -0.0923
GCTTACAC | 0.23
GCGCGCTA | 0.326
GGTTGAGA | -0.224
CGTACACG | 0.0454
CCAGCTGA | 0.155
CTGATTAC | 0.334
ATAATTTG | 0.278
CCGATTGC | 0.25
GATTTATA | 0.319
AAATCGGG | 0.0578
CTAATTTA | 0.199
GACCAAGC | 0.0511
CCTGCCTA | -0.0584
CTCCGCAG | 0.00742
TGGCGCAA | -0.0637
CTGACATA | 0.205
CGCGCGAG | 0.302
CATAGCAC | -0.0299

Sequence | PBM E-score
AGTTAGTA | 0.0725
CTCAATTC | 0.066
CGTTAGTC | 0.042
CCACTGTC | -0.0971
CTTCATGA | 0.207
CTAATCGC | 0.0731
ACATTGTC | 0.292
CTTAACTC | 0.0365
ACTCGCAT | 0.101
TAAGCTGA | 0.208
GTAAATTA | -0.053
AGCCCGAC | -0.149
CATTTATC | 0.15
AGCTCCGG | -0.115
GAACGAAA | -0.0129
AAACAATT | 0.114
GGCTGACC | -0.121
CGCAACGA | -0.00619
ATTTAATG | 0.213
TTATATAA | 0.427
ACTCGACG | 0.0798
AAGCGATA | 0.103
CAAATTAA | 0.207
GTCGAAGA | -0.0249
AATCGCAT | 0.0873

Sequence | PBM E-score
ATTACATG | 0.301
AGCGGACC | -0.113
GGGCAGTA | -0.0606
ATGTAAGG | 0.0288
ACATTAAA | 0.11
GTTGGAGA | -0.0985
CAACTGTG | -0.031
GCAATACA | 0.291
GAATGGTC | -0.0781
AAACGTTG | -0.0452
ACGCATGG | -0.215
CCTGGTAG | -0.209
CGTGATTA | 0.303
AACTAAAG | 0.2
AAATTACC | 0.081
CGCGAAGC | 0.219
ACTGGGAA | -0.0452
CCAGGGCG | -0.18
AGATACAA | 0.256
CGACAAAA | 0.136
CTGGACGC | 0.069
ATCTCGCC | -0.0589
AGACTTCG | -0.0445
AGTGATGC | -0.0338
CCCCGGAG | -0.2

Sequence | PBM E-score
ATTTGTCG | 0.147
GCTGCCCC | -0.107
ATGTCGAA | -0.00122
CGCAGATC | 0.098
AAGCACAT | 0.254
ATACGTAC | -0.0354
CGAACAAA | 0.28
CTTAATTC | 0.177
AAAGTTCT | 0.0926
CTGGCCAG | -0.159
ACCCGTTC | -0.0216
AAGTAATG | 0.0383
GTACCATA | -0.158
ATTGGTAA | 0.257
CGAGCGAC | 0.0243
AGAACAAA | 0.247
CAGAGAGG | -0.329
CCCTACCG | -0.112
TTATTAAA | 0.307
ACATATAC | 0.0911
ACTAATTA | 0.377
ATACTTAC | 0.0308
ATCCTTCA | -0.174
CAAGAGGG | -0.247
CTAACTAA | 0.206

Sequence | PBM E-score
ATAAATTA | 0.364
TTATCAAA | 0.3
AGTCAGGA | 0.141
AAACATAG | -0.0611
CGGGGGAG | -0.432
AAAAGTGT | -0.074
ACAGCGCC | -0.0091
CGTGATTC | -0.021
CTAGCTAC | -0.0695
ACGGTGAC | -0.102
AGATCCCG | 0.281
GGATGCAC | -0.0779
CGTTGCTA | 0.103
ATCCGTAC | 0.177
AGTCGACT | 0.287
AGAGCCCT | -0.122
GTCTAAGA | 0.151
CAACGTTC | -0.009
CAACAGGA | -0.182
AAGTAACA | 0.0629
ATTTAACA | 0.193
ACAATAGT | 0.109

Reference: the supplement of paper PMC3334620
